Screening data as filed in PubChem.
In the library only some 17% were active in any assay of this set; here they are far more common.
HT1080NT lethal: kills 2HG-producing HT-1080-NT fibrosarcoma cells. HT-1080-NT fibrosarcoma viability, CellTiter-Glo ATP luminescence, 48 h. Potency, µM (titrated, usually from 46.1 µM), for the others: at the highest dose activity, negative = less viability, usual class: cytotoxic. 1.6% of 360,000 active. AID 686970;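 further: NT is the 2HG producing partner of a matched IDH1 knockdown line; 0% = DMSO-treated cells and -100% = media-only wells without cells; nearly all actives have a fitted effect of over 55% in size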
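A 48-hour cytotoxicity screen used HT-1080-NT cells plated 2 hours before compound delivery. ATP-based CellTiter-Glo luminescence measured viability, normalized to DMSO and no-cell controls.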
HepG2 tox-1: counter-screen for TGF-b inhibitors: cytotoxicity in HepG2 cells; HepG2 CAGA-GFP viability, ATP luminescence, 18 h; Potency, µM (highest dose often 46.1 µM), for the others: at the highest dose activity change, negative = cytotoxicity, usual class: cytotoxic; 0.76% of 410,000 active; AID 588856
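HepG2 CAGA-GFP cells (1000/well, DMEM with 1% FBS) received compound, then TGF-beta at 500 pg/mL final, and were incubated 18 hours at 37 degrees C. Viability was read by CellTiter-Glo luminescence. Media-only wells were set as complete cell-killing and DMSO as no toxicity.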
HT1080 IDH1KD tx: kills HT-1080 cells with IDH1 knockdown; HT-1080 IDH1 knockdown viability, ATP luminescence, 48 h; Potency, µM (highest dose often 46.1 µM), inactives show top-dose activity, negative = toxicity, most hits filed as cytotoxic; 2% of 360,000 active; AID 686971;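 further: 0% = DMSO wells and -100% = cell-free medium wells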
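HT-1080-IDH1KD cells (IDH1 knocked down), 750/well in RPMI with 5% FBS, treated with compound 48 h at 37 degrees C. Viability by CellTiter-Glo luminescence, normalised to DMSO and no-cell wells; concentration-response curves classed.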
TDP1 cell noCPT: qHTS for Inhibitors of human tyrosyl-DNA phosphodiesterase 1 (TDP1): qHTS in cells in absence of CPT; Potency, µM (titrated, usually from 46.2 µM), inactives show at the highest dose activity change, negative = growth inhibition, usual class: inhibitors; AID 686978, 2013; DT40 Tdp1-/- hTDP1 cells, no CPT, ATP luminescence, 48 h; 15% of 420,000 active; further: on the % scale 0 is the no-effect control and ±100 the full control effect; nearly all actives have a fitted effect of over 55% in size
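Camptothecin absent (DMSO only). Human TDP1-complemented DT40 knockout cells, 400 cells/well, 37 °C for minimum 48 hr; ATP measured via CellTiter-Glo, 30 min dark incubation, luminescence.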
TGFb SMAD3 inh: blocks TGF-b signaling; HepG2 CAGA-GFP TGF-b/SMAD3 reporter, GFP fluorescence, 18 h; TGF-beta stimulated, 500 pg/mL final; Potency, µM (top dose mostly 46.1 µM), inactives show at the highest dose activity, negative = inhibition, usual class: inhibitors; 1.2% of 410,000 active; AID 588855; further: on the % scale 0 is the no-effect control and ±100 the full control effect; nearly all actives have a fitted effect of over 65% in size
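Inhibition of TGF-beta-driven CAGA-GFP reporter expression in HEPG2 cells is measured by cellular GFP fluorescence after 18 h stimulation with 500 pg/mL recombinant TGF-beta in 1% FBS medium at 37 degrees C.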
DT40 TDP1 CPT: growth inhibition of DT40 Tdp1-/-;hTDP1 cells with camptothecin (screen for TDP1 inhibitors). Potency, µM (doses to about 46.2 µM), without a hit: at the highest dose activity change, negative = growth inhibition, hits mostly inhibitors. 12% of 420,000 active. chicken DT40 Tdp1-/-;hTDP1 cells + 20 nM CPT, ATP luminescence, 48 h; further: on the % scale 0 is the no-effect control and ±100 the full control effect; nearly all actives have a fitted effect of over 55% in size
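Chicken DT40 Tdp1-/- cells stably complemented with human TDP1 were seeded at 400 cells/well in medium containing 20 nM camptothecin, exposed to pin-transferred compounds, and grown at 37 °C for at least 48 hr. Viability was read as ATP luminescence.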
TGFb confirm: TGF-b pathway inhibition, cherry-pick retest. shares compounds with TGFb SMAD3 inh. 63% of 1,600 active. AID 720534. HepG2 CAGA-GFP TGF-b reporter, GFP fluorescence, 18 h; cells stimulated with TGF-beta, 500 pg/mL. Potency, µM (series often up to 46.1 µM), for inactives: at the top dose activity, negative = inhibition, actives largely listed as inhibitors; further: on the % scale 0 is the no-effect control and ±100 the full control effect; nearly all actives have a fitted effect of over 65% in size
HepG2 tox-2: counter-screen for TGF-b inhibitors: cytotoxicity in HepG2 cells | AID 720535 | Potency, µM (doses to about 46.1 µM), without a hit: at the top dose activity, negative = cytotoxicity, actives largely listed as inhibitors | shares compounds with TGFb SMAD3 inh | 27% of 1,600 active | HepG2 CAGA-GFP viability, ATP luminescence, 18 h; cells stimulated with TGF-beta, 500 pg/mL; further: on the % scale 0 is the no-effect control and ±100 the full control effect; nearly all actives have a fitted effect of over 70% in size
TGFb CCL64 inh: blocks TGF-b signaling in CCL64 reporter cells; shares compounds with TGFb SMAD3 inh; CCL64 CAGA-GFP reporter, TGF-b stimulated, GFP fluorescence, 18 h; 41% of 1,600 active; Potency, µM (highest dose often 46.1 µM), for inactives: top-dose activity, negative = inhibition, hits mostly inhibitors; AID 720536; further: nearly all actives have a fitted effect of over 65% in size
TGFb COP inh: blocks TGF-b signaling in HepG2 COP reporter | Potency, µM (doses to about 46.1 µM), inactives show at the top dose activity, negative = inhibition, most hits filed as inhibitors | HepG2 COP-GFP TGF-b reporter, GFP fluorescence, 18 h; cells stimulated by added recombinant TGF-beta | shares compounds with TGFb SMAD3 inh | 3% of 1,600 active; further: nearly all actives have a fitted effect of over 70% in size
An asterisk follows results filed as active. The call rests on the fitted dose curve; in most records, active means well fitted curve in the direction sought with a large enough effect; inconclusive means small, poorly fitted or top-dose-only effect, or another doubt; inactive means no such curve, though single readings can be large; an effect the other way counts as inactive or inconclusive. Potency means the concentration at half of the fitted maximal effect.

Cc1ccc(NC(=O)Cc2cc(C(=O)O)c3ccccc3n2)c(C)c1 was read as HT1080NT lethal -23%, HepG2 tox-1 -53%, HT1080 IDH1KD tx inconclusive, TDP1 cell noCPT 21µM*, TGFb SMAD3 inh 8.9µM*, DT40 TDP1 CPT 15µM*, TGFb confirm inconclusive, HepG2 tox-2 inconclusive, TGFb CCL64 inh 7.3µM* and TGFb COP inh 44%.
COC(=O)CSc1nc(C)cc(N2CCOCC2)n1 was read as HT1080NT lethal 9%, HepG2 tox-1 0%, HT1080 IDH1KD tx 1%, TDP1 cell noCPT 17%, TGFb SMAD3 inh 12% and DT40 TDP1 CPT 3%.
Screening CCOC(=O)C1=C(C)N(C)C(=O)NC1c1cccc([N+](=O)[O-])c1 (stereo unspecified) returned HT1080NT lethal 12%, HepG2 tox-1 3%, HT1080 IDH1KD tx -1%, TDP1 cell noCPT 0%, TGFb SMAD3 inh -1% and DT40 TDP1 CPT -29%.
`COC(=O)c1cccc(NC(=O)COc2cccc([N+](=O)[O-])c2)c1` gave HT1080NT lethal 20%, HepG2 tox-1 3%, HT1080 IDH1KD tx 5%, TDP1 cell noCPT inconclusive, TGFb SMAD3 inh 5% and DT40 TDP1 CPT -13%.
For CCOC(=O)C1CCCN(C(=O)c2cc(C#N)cs2)CC1 (stereo unspecified) the results were HT1080NT lethal 22%, HepG2 tox-1 2%, HT1080 IDH1KD tx 10%, TDP1 cell noCPT 5%, TGFb SMAD3 inh -11% and DT40 TDP1 CPT 1%.
`CCCCN(CCCC)C(=O)c1cc2c(=O)n3cccc(C)c3nc2s1` gave HepG2 tox-1 -2%, TDP1 cell noCPT inconclusive, TGFb SMAD3 inh 2% and DT40 TDP1 CPT inconclusive.
`c1ccc(-c2csc3ncnc(NCC4COc5ccccc5O4)c23)cc1` (stereo unspecified) gave HT1080NT lethal -18%, HepG2 tox-1 -17%, HT1080 IDH1KD tx -24%, TDP1 cell noCPT 0.92µM*, TGFb SMAD3 inh 3.5µM*, DT40 TDP1 CPT 0.73µM*, TGFb confirm 2.6µM*, HepG2 tox-2 inconclusive, TGFb CCL64 inh 15µM* and TGFb COP inh 19%.
`CN(C)C(CNC(C(=O)Nc1ccc(F)cc1)c1ccccc1)c1ccccc1` (stereo unspecified) gave HT1080NT lethal -27%, HepG2 tox-1 -14%, HT1080 IDH1KD tx -27%, TDP1 cell noCPT inconclusive, TGFb SMAD3 inh -20% and DT40 TDP1 CPT -20%.
For COc1cccc(NC(=O)CSc2nc(=O)n(Cc3ccncc3)c3c2CCC3)c1 the results were HepG2 tox-1 -5%, TDP1 cell noCPT -10%, TGFb SMAD3 inh -10% and DT40 TDP1 CPT 6%.
`CN(C)c1ccc(CNc2nc(-c3ccco3)nn2C(=O)c2cccc([N+](=O)[O-])c2)cc1` gave HepG2 tox-1 -16%, TDP1 cell noCPT -21%, TGFb SMAD3 inh 21% and DT40 TDP1 CPT -17%.
Screening CCOC(=O)c1sc(=S)n(-c2ccccc2)c1NC(C)=O returned HT1080NT lethal -12%, HepG2 tox-1 -72%, HT1080 IDH1KD tx -21%, TDP1 cell noCPT -29%, TGFb SMAD3 inh 0% and DT40 TDP1 CPT -4%.
N=c1oc2ccc(Br)cc2cc1C(=O)NCc1ccccc1 was read as HT1080NT lethal -4%, HepG2 tox-1 -2%, HT1080 IDH1KD tx -6%, TDP1 cell noCPT inconclusive, TGFb SMAD3 inh -8% and DT40 TDP1 CPT inconclusive.
Screening NC(=O)c1cccc(-c2cnc(N)c(C(=O)c3cccnc3)n2)c1 returned HT1080NT lethal -19%, HepG2 tox-1 -28%, HT1080 IDH1KD tx -25%, TDP1 cell noCPT 9.2µM*, TGFb SMAD3 inh 10µM*, DT40 TDP1 CPT 2.3µM*, TGFb confirm 4.6µM*, HepG2 tox-2 16µM*, TGFb CCL64 inh -101% and TGFb COP inh 33%.
Screening O=C1N[C@@H](c2ccccc2)COC(=O)[C@@H](Cc2ccc(F)cc2)CC/C=C/C[C@@H]1CC(=O)N(CCO)Cc1ccccc1 returned HT1080NT lethal inconclusive, HepG2 tox-1 0%, HT1080 IDH1KD tx inconclusive, TDP1 cell noCPT 18µM*, TGFb SMAD3 inh inconclusive, DT40 TDP1 CPT 13µM*, TGFb confirm 15µM*, HepG2 tox-2 -21%, TGFb CCL64 inh inconclusive and TGFb COP inh 25%.
Screening CCCCCCN1C[C@H](n2cc(-c3ccc(F)cc3)nn2)[C@@H](O)C[C@@H]1c1ccc(Cl)cc1 returned HT1080NT lethal inconclusive, HepG2 tox-1 11µM*, HT1080 IDH1KD tx inconclusive, TDP1 cell noCPT 16µM*, TGFb SMAD3 inh 7.1µM*, DT40 TDP1 CPT inconclusive, TGFb confirm 21µM*, HepG2 tox-2 inconclusive, TGFb CCL64 inh 18µM* and TGFb COP inh inconclusive.
Screening CC1=C(Nc2ccc(C(=O)O)cc2)C(=O)c2ccccc2C1=O returned HT1080NT lethal inconclusive, HepG2 tox-1 -59%, HT1080 IDH1KD tx inconclusive, TDP1 cell noCPT inconclusive, TGFb SMAD3 inh 7.9µM*, DT40 TDP1 CPT inconclusive, TGFb confirm 15µM*, HepG2 tox-2 inconclusive, TGFb CCL64 inh -20% and TGFb COP inh 22%.
